Compound activity deposited in PubChem by The Scripps Research Institute Molecular Screening Center.
In the library only some 4.1% were active in any assay of this set; here they are far more common.
hgDAF12 agonist – activates the H. glycines DAF-12 receptor ligand-binding domain. activation, % at 6.8 µM. actives 1.8% (n = 370,000). HEK293 GAL4-hgDAF12 UAS-luciferase reporter, agonist luminescence; normalized to butyrate control. AID 687014;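 active = activation above a cutoff set at the mean of all screened compounds plus 3 SD, cut at about 10% in these data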;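 also: 0% = DMSO wells and 100% = sodium butyrate wells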
DAX1 inh-1 – inhibitors of DAX1 repression of SF-1 activated StAR promoter; HEK293T StAR-luciferase reporter, SF-1/DAX-1 repression relief; inhibition, % at 6.8 µM; actives 1.1% (n = 370,000); AID 652010;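 active = inhibition above the mean over all tested compounds plus 3 SD, cut at about 3.6% in these data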;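 also: 0% = DAX-1 cells with DMSO and 100% = cells lacking DAX-1 with DMSO; higher inhibition means more luminescence from relief of DAX-1 repression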
hcDAF12 agonist – activators of H. contortus DAF-12 nuclear receptor; actives 1.4% (n = 370,000); HEK293 hcDAF-12 lit1-tk-luc reporter, luminescence; 0% DMSO, 100% Δ7-dafachronic acid; activation, % at 6.8 µM;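 active = activation above the mean of all tested compounds plus 3 SD, cut at about 5.5% in these data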;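 also: 100% = response to 3 µM Δ7-dafachronic acid high control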
DAX1 inh-2 – NR0B1 (DAX1) inhibition; AID 504766; actives 0.99% (n = 340,000); inhibition, % at 6.75 µM; HEK293 Gal4-DAX1 luciferase reporter, luminescence;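 active = inhibition above the mean over all tested compounds plus 3 SD, cut at about 4.2% in these data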;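 also: 0% = DAX1-transfected cells with DMSO and 100% = empty-vector control cells with DMSO; inhibition shows as a rise in luminescence from relieved DAX1 repression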
Target sequence (P51843 207-470 limits assumed): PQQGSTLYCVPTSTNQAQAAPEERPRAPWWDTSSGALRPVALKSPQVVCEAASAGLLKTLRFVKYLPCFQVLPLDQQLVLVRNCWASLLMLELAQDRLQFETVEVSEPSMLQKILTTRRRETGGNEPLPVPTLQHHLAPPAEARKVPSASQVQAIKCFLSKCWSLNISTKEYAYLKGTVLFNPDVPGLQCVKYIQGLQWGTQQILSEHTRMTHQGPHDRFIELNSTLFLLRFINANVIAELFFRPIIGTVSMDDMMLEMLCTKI
ssDAF12 agonist – S. stercoralis DAF-12 activation, primary screen; actives 1% (n = 370,000); activation, % at 6.8 µM; HEK293 ssDAF-12/GRIP1 lit1-tk-luc reporter, luminescence; % of 3 µM dafachronic acid response;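 active = activation above the mean over all tested compounds plus 3 SD, cut at about 0.9% in these data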;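 also: 0% = DMSO-only wells and 100% = 3 µM delta7-dafachronic acid wells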
Active calls of the source: *; ! = repeats disagree.

Results for COC(=O)C1C(c2ccc(Cl)cc2)CC2CCC1N2C (stereo not drawn) ?
hgDAF12 agonist: -3; DAX1 inh-1: 1; hcDAF12 agonist: 2; ssDAF12 agonist: -1

Results for CC(=O)c1cn(CCCOc2ccccc2)c2ccccc12 ?
hgDAF12 agonist: -3; DAX1 inh-1: -2; hcDAF12 agonist: -4; DAX1 inh-2: -3; ssDAF12 agonist: -2

What do the screens show for `COc1ccc(C(=O)C2CCCN(CC3CCCCC3)C2)cc1OC` (stereo not drawn)?
hgDAF12 agonist: 4; DAX1 inh-1: 3.9*; hcDAF12 agonist: 2; ssDAF12 agonist: -1

What do the screens show for `CCOP(=O)(OCC)C1(C(=O)O)CCCC1`?
hgDAF12 agonist: 0; DAX1 inh-1: -1; hcDAF12 agonist: -1; DAX1 inh-2: 5.1*; ssDAF12 agonist: -1

Results for CC(=O)Nc1ccc(S(=O)(=O)N2Cc3cnnn3-c3ccccc3C2C#N)cc1 (stereo not drawn) ?
hgDAF12 agonist: 2; DAX1 inh-1: 3.7*; hcDAF12 agonist: 0; DAX1 inh-2: -1; ssDAF12 agonist: -1

What do the screens show for `Cc1ccccc1-n1c(O)c(/C=C2/C(c3ccccc3)=Nc3ccccc32)c(=O)[nH]c1=O`?
hgDAF12 agonist: 0; DAX1 inh-1: -2; hcDAF12 agonist: 1; DAX1 inh-2: -1; ssDAF12 agonist: -1

How did O=c1[nH]c(O)c(C=Nc2cccc(F)c2)c(=O)[nH]1 do in these assays?
hgDAF12 agonist: -1; DAX1 inh-1: 0; hcDAF12 agonist: -3; DAX1 inh-2: 0; ssDAF12 agonist: -1

Results for COCCCN=Cc1c(O)[nH]c(=S)[nH]c1=O ?
hgDAF12 agonist: 2; DAX1 inh-1: 1; hcDAF12 agonist: -2; DAX1 inh-2: 7.0*; ssDAF12 agonist: -1

What do the screens show for `O=C1C2CC=CCC2C(=O)N1SC(Cl)(Cl)Cl` (stereo not drawn)?
hgDAF12 agonist: -3; DAX1 inh-1: -3; hcDAF12 agonist: -2; ssDAF12 agonist: -2

Results for CCOC(=O)[C@]12Cc3cc4ccccc4cc3[C@H]1N(Cc1ccccc1)C(=O)c1cc(OC)ccc12 ?
hgDAF12 agonist: 5; DAX1 inh-1: 3.7*; hcDAF12 agonist: 0; ssDAF12 agonist: -1

What do the screens show for `Cc1ccc(OC(=O)N(C)C[C@@H]2OCc3ccccc3-c3c(n(C)c4ccccc34)C(=O)N([C@H](C)CO)C[C@H]2C)cc1`?
hgDAF12 agonist: 1; DAX1 inh-1: 0; hcDAF12 agonist: -1; ssDAF12 agonist: -1

What do the screens show for `COc1ccc(-c2cc(=NCCCCCC(=O)O)c3cc(C)ccc3o2)cc1`?
hgDAF12 agonist: 11*!; DAX1 inh-1: 2; hcDAF12 agonist: 2; DAX1 inh-2: 1; ssDAF12 agonist: -1

Results for O=C(Cn1nc(-c2ccc(Cl)cc2)ccc1=O)N1CCC2(CC1)OCCO2 ?
hgDAF12 agonist: -3; DAX1 inh-1: 0; hcDAF12 agonist: -1; DAX1 inh-2: 4.4*; ssDAF12 agonist: 0

How did Cc1ccc2[nH]c(C)c(CCNCc3cccnc3)c2c1 do in these assays?
hgDAF12 agonist: -1; DAX1 inh-1: 0; hcDAF12 agonist: -1; DAX1 inh-2: 0; ssDAF12 agonist: 1.0*

How did O=C(/C=C/c1ccc(F)cc1)NC(=S)N1C[C@H]2C[C@H](C1)c1cccc(=O)n1C2 do in these assays?
hgDAF12 agonist: -3; DAX1 inh-1: 0; hcDAF12 agonist: -1; DAX1 inh-2: -1; ssDAF12 agonist: -1

Results for O=C(O)Cn1cc(/C=C2\C(=O)NC(=O)N(c3ccc(Br)cc3)C2=O)c2ccccc21 ?
hgDAF12 agonist: 3; DAX1 inh-1: 0; hcDAF12 agonist: 5.6*; DAX1 inh-2: -1; ssDAF12 agonist: 1.2*

What do the screens show for `CC1=Nc2ccccc2/C1=C/c1c(O)n(C)c(=O)[nH]c1=O`?
hgDAF12 agonist: 2; DAX1 inh-1: 0; hcDAF12 agonist: 6.4*; DAX1 inh-2: 3; ssDAF12 agonist: 1
